Data published in PubChem BioAssay (EPA / NIEHS).
Records with an inconclusive call do not appear. Calls of active or inactive are those of the source. Rule for the calls: active = hit-call score of the fitted dose curve at least 0.9, where 1 is the maximum; inconclusive = response in the unintended direction; inactive = score below 0.9.

biological target: human Peripheral-type Benzodiazepine Receptor (PBR), TSPO (gene 706) (UniProt P30536); assay: NVS_MP_hPBR: NovaScreen (NVS) Membrane Protein Assay for human Peripheral-type Benzodiazepine Receptor (PBR) (AID 2283331);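 note: hits reduce radioligand binding relative to DMSO baseline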
Sequence (P30536 whole entry, looked up): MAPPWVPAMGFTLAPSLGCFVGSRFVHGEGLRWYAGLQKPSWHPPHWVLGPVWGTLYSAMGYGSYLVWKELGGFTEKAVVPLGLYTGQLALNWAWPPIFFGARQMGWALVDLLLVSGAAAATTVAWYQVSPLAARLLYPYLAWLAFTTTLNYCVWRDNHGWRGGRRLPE
Summary of the method: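 Radioligand displacement on human colonic cell membranes, 1 h incubation; bound radioactivity by filtration and scintillation counting. Primary screen in duplicate at 25 uM single concentration, actives followed up in concentration series; loss of binding versus DMSO.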

Question: For COc1ccc(-c2coc3cc(O)cc(O)c3c2=O)cc1, which AC50 is on record?
Answer: The AC50 was 0.293 µM (active).

Question: Which AC50 does the source give for CCCCCCCOC(=O)c1ccc(O)cc1 here?
Answer: The AC50 was 2.98 µM (active).

Question: With CCCCNS(=O)(=O)c1ccc(C)cc1 as the compound, how does the AC50 read?
Answer: The AC50 was 7.96 µM (active).

Question: With C=CCOC(=O)c1ccc(C(=O)OCC=C)c(C(=O)OCC=C)c1 as the compound, how does the AC50 read?
Answer: Its AC50 is 9.19 µM (active).

Question: For CN(C)c1ccc2nc3ccc(=[N+](C)C)cc-3sc2c1, which AC50 is on record?
Answer: Its AC50 is 10.2 µM (active).

Question: Which AC50 does the source give for CCOC(=O)C1=NOC(c2ccccc2)(c2ccccc2)C1 here?
Answer: The AC50 was 8.19 µM (active).

biological target: rat Peripheral-type Benzodiazepine Receptor (PBR), Tspo (gene 24230) (UniProt P16257); assay: NVS_MP_rPBR: NovaScreen (NVS) Membrane Protein Assay for rat Peripheral-type Benzodiazepine Receptor (PBR) (AID 2283335)
Sequence (P16257 whole entry, looked up): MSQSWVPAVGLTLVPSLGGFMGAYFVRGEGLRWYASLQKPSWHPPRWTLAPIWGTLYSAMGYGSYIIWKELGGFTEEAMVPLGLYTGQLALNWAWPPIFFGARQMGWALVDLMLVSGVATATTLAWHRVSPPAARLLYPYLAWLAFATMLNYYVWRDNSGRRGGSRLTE
Summary of the method: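 Rat kidney membranes; radioligand binding with displacement, filter-based scintillation counting, 1 h incubation. Primary screen in duplicate at 25 uM, actives followed in concentration series; loss of binding vs DMSO.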

Question: Which AC50 does the source give for N#Cc1ccc(C(c2ccc(C#N)cc2)n2cncn2)cc1 here?
Answer: The AC50 was 6.92 µM (active).

Question: For O=c1c(O)c(-c2ccc(O)cc2O)oc2cc(O)cc(O)c12, which outcome is on record?
Answer: The outcome was “inactive”.

Question: With CCCCCCCOC(=O)c1ccc(O)cc1 as the compound, how does the outcome read?
Answer: Its outcome is “inactive”.

Question: For Oc1ccc(/C=C/c2cc(O)cc(O)c2)cc1, which outcome is on record?
Answer: Its outcome is “inactive”.

Question: Which AC50 does the source give for CCCCNS(=O)(=O)c1ccc(C)cc1 here?
Answer: Its AC50 is 1.72 µM (active).

Question: With CCOC(=O)C1=NOC(c2ccccc2)(c2ccccc2)C1 as the compound, how does the outcome read?
Answer: Its outcome is “inactive”.

tested on: not listed separately; assay: NVS_IC_rCaBTZCHL: NovaScreen (NVS) Ion Channel Assay for Calcium Channel, Type L, Benzothiazepine Site (CaBTZCHL) (AID 2283337)
Summary of the method: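 Radioligand displacement at the benzothiazepine site using rat cortical membranes; bound label measured by filtration and scintillation counting 1.5 h after dosing. Single-point 25 uM in duplicate, then concentration series; DMSO baseline.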

Question: Which outcome does the source give for CCCCCCOC(=O)CCCCC(=O)OCCCCCC here?
Answer: The outcome was “inactive”.

Question: Which outcome does the source give for CCCCCCCCC(CO)CCCCCC (centres undefined) here?
Answer: Its outcome is “inactive”.

Question: Which outcome does the source give for Nc1ccnc(=O)[nH]1 here?
Answer: Its outcome is “inactive”.

biological target: bovine Estrogen Receptor (ER), ESR1 (gene 407238) (UniProt P49884); assay: NVS_NR_bER: NovaScreen (NVS) Nuclear Receptor Binding Assay for bovine Estrogen Receptor (ER) (AID 2283345);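 note: actives lower the bound radioligand count which means they displace the ER ligand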
Sequence (P49884 whole entry, looked up): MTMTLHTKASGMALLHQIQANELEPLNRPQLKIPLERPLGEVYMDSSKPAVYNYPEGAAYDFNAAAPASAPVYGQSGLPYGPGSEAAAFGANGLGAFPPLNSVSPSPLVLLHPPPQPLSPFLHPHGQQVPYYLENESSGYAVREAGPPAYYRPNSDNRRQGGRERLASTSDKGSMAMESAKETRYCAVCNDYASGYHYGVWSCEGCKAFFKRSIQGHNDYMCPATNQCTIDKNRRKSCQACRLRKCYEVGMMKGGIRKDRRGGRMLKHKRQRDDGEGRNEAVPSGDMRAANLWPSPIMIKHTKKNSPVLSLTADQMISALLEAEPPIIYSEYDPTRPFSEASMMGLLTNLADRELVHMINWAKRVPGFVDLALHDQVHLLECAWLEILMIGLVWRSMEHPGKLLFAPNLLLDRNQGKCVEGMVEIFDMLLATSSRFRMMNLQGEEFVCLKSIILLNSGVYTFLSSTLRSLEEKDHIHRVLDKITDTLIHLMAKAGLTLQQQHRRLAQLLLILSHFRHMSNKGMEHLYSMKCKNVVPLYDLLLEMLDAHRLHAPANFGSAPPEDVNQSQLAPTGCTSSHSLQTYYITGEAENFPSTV
Summary of the method: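 Scintillation counting of displaced radioligand gave the readout; bovine uterine membrane extract supplied the receptor. Measured 18 h post-dose, normalized to DMSO baseline. Single 25 uM duplicate screen preceded concentration-response follow-up.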

Question: For Nc1ccc(O)c([N+](=O)[O-])c1, which outcome is on record?
Answer: Its outcome is “inactive”.

Question: For C=C(C)C(=O)OCC(O)COc1ccc(C(C)(C)c2ccc(OCC(O)COC(=O)C(=C)C)cc2)cc1 (centres undefined), which outcome is on record?
Answer: The outcome was “inactive”.

Question: For O=C(O)C1CCC(C(=O)O)CC1 (centres undefined), which outcome is on record?
Answer: Its outcome is “inactive”.

Question: For CCCCCCCCCCCCc1ccc(O)cc1, which AC50 is on record?
Answer: The AC50 was 10.7 µM (active).

Question: For C=CC(=O)OCC(C)OCC(C)OCC(C)OC(=O)C=C (centres undefined), which outcome is on record?
Answer: The outcome was “inactive”.

Question: For N#Cc1ccc(C2CCCc3cncn32)cc1 (centres undefined), which outcome is on record?
Answer: The outcome was “inactive”.

Question: With C=CCCCCCCCCC=O as the compound, how does the outcome read?
Answer: The outcome was “inactive”.

Question: With CCCCCCCCCCCCCCCCCCOS(=O)(=O)O as the compound, how does the outcome read?
Answer: Its outcome is “inactive”.

Question: With COc1ccc(-c2coc3cc(O)cc(O)c3c2=O)cc1 as the compound, how does the AC50 read?
Answer: Its AC50 is 14.6 µM (active).

Question: For CC(C)c1ccc(O)c(C(C)C)c1, which outcome is on record?
Answer: The outcome was “inactive”.

Question: For c1ccc(Nc2cccc3ccccc23)cc1, which outcome is on record?
Answer: The outcome was “inactive”.

Question: Which outcome does the source give for CC(C)=CCCC(C)=CC#N here?
Answer: The outcome was “inactive”.

Question: With O=c1c(O)c(-c2ccc(O)cc2O)oc2cc(O)cc(O)c12 as the compound, how does the outcome read?
Answer: Its outcome is “inactive”.

Question: For C=CC(=O)OCCCCCCOC(=O)C=C, which outcome is on record?
Answer: The outcome was “inactive”.

Question: For CCCCCCCOC(=O)c1ccc(O)cc1, which AC50 is on record?
Answer: The AC50 was 13.2 µM (active).

Question: With O=S(=O)(O)c1ccc(Nc2nc(Nc3ccc(C=Cc4ccc(Nc5nc(Nc6ccc(S(=O)(=O)O)cc6)nc(N(CCO)CCO)n5)cc4S(=O)(=O)O)c(S(=O)(=O)O)c3)nc(N(CCO)CCO)n2)cc1 as the compound, how does the outcome read?
Answer: Its outcome is “inactive”.

Question: Which outcome does the source give for CC(C)(c1ccccc1)c1ccc(Nc2ccc(C(C)(C)c3ccccc3)cc2)cc1 here?
Answer: Its outcome is “inactive”.

Question: Which outcome does the source give for C=C[Si](OCCOC)(OCCOC)OCCOC here?
Answer: The outcome was “inactive”.

Question: With CCOC(=O)/C=C\C(=O)OCC as the compound, how does the outcome read?
Answer: The outcome was “inactive”.

Question: Which AC50 does the source give for Oc1ccc(/C=C/c2cc(O)cc(O)c2)cc1 here?
Answer: Its AC50 is 25 µM (active).

Question: For C[Si](C)(C)N[Si](C)(C)C, which outcome is on record?
Answer: The outcome was “inactive”.

Question: Which outcome does the source give for CC(=O)OCc1ccccc1 here?
Answer: The outcome was “inactive”.

Question: Which AC50 does the source give for CC(C)(C)C1CCC(=O)CC1 here?
Answer: The AC50 was 25 µM (active).

Question: Which outcome does the source give for O=C(Nc1ccccc1)c1cc(Cl)ccc1O here?
Answer: Its outcome is “inactive”.
